Screening data from PubChem BioAssay.
The list is not random: actives were taken first. Their share in the collection is about 21%.
MRP reversal: reverses drug resistance mediated by MRP; H69AR cells + 2 uM doxorubicin, CellTiter-Glo, 72 h; differential viability (reversal), % at 10 µM; hit rate 0.04% among 85,000;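 active = viability drop by adding the cancer drug above about 55%, with treated viability meeting a 40% cutoff, limit read from the data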;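 note: larger differential means the compound sensitizes cells more to doxorubicin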
CYP2C19 inhib: blocks human cytochrome P450 2C19 | inhibition, % at 5 µM | CYP2C19 Supersomes, luciferin-H EGE luminescence, 30 min | P33261 | hit rate 21% among 96,000;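 active = CYP2C19 inhibition above a set limit at 5 µM in the primary screen, cut at about 50% in these data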
Target sequence (P33261 whole entry, looked up): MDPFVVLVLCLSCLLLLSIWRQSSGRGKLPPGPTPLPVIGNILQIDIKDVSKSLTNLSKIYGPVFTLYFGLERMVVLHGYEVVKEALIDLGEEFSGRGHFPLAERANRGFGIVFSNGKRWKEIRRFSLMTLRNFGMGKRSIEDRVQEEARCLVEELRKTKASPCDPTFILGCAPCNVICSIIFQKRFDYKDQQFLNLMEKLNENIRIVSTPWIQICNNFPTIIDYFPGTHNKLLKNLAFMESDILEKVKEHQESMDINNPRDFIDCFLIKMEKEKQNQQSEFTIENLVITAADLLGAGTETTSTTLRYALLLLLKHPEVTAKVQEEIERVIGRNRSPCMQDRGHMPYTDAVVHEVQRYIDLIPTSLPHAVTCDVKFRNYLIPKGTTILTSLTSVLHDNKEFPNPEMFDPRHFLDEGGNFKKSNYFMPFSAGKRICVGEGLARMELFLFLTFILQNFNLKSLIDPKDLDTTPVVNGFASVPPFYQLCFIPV
CYP2C9 activ: activators of human CYP2C9 | P11712 | recombinant CYP2C9, luciferin-H conversion, luminescence; stronger effect = higher value; factor 1 = untreated enzyme, 0 = blocked | activation factor at 5 µM | hit rate 1.4% among 96,000 | AID 1024;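 active = activation factor of 2 or more for CYP2C9 at a 5 µM dose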
MRP1 act: MRP-1 activation; viability increase, % at 10 µM; AID 799; H69AR cells + doxorubicin, viability rescue, CellTiter-Glo; hit rate 0.61% among 140,000;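 active = viability gain under doxorubicin at or above a set limit, the compound median plus 3 SD, cut at about 4.7% in these data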;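 note: MRP-1 overexpressing cells given doxorubicin 25 µM after compound pretreatment; 18-22 h compound pretreatment then 72 h with doxorubicin before readout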
CYP2C19 act: cytochrome P450 2C19 (human) activation; recombinant CYP2C19, luciferin-H EGE luminescence; stronger effect = higher value; 0 = fully inhibited enzyme, 1 = untreated enzyme; activation factor at 5 µM; 96,000 tested, under 10 active; P33261; AID 1025;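 active = activation factor of at least 2 at 5 µM in the primary screen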
CYP2C9 inhib: human CYP2C9 inhibition. CYP2C9 Supersomes, luciferin-H conversion, luminescence. P11712. inhibition, % at 5 µM. hit rate 20% among 96,000;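 active = blocking of liver enzyme CYP2C9 beyond about 50% at 5 µM, limit read from the data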
Large screens that a line does not name were inactive.

CCOc1ccc(CSC(CC(=O)O)C(=O)O)cc1 (stereo unspecified)	none
COc1ccc(C(=O)c2cc3ccc(O)cc3oc2=O)cc1	CYP2C19 inhib 63
COc1ccccc1N1CCN(Cc2cccs2)CC1	CYP2C19 inhib 94
O=C(CN1CCN(c2ccccc2F)CC1)Nc1ccccc1F	CYP2C19 inhib 88, CYP2C9 inhib 80
Cc1sc(NC(=O)CSc2nnc(C(C)C)n2C)c(C#N)c1C	none (no result: CYP2C19 inhib, CYP2C9 activ, CYP2C19 act, CYP2C9 inhib)
COC(=O)/C(=C/Nc1ccc(O)cc1)[N+](=O)[O-]	MRP1 act 5.2
Cc1ccc(-c2nn(-c3ccccc3)cc2/C=N/NS(=O)(=O)c2ccccc2)cc1	CYP2C9 inhib 66 (no result: MRP reversal)
COc1cccc(-n2nnnc2SCC(=O)Nc2cccc(C)n2)c1	none
CC(=O)c1cccc(NC(=O)C(OC(=O)/C=C/c2ccc3c(c2)OCO3)c2ccccc2)c1 (stereo unspecified)	CYP2C19 inhib 76, CYP2C9 inhib 95 (no result: MRP reversal)
CCOC(=O)C1CCN(C(C(=O)NC2CCCC2)c2ccc(C)cc2)CC1 (stereo unspecified)	none
COc1cc(C(=O)NCCOc2cc(C)cc(C)c2)c(Br)c(OC)c1OC	CYP2C19 inhib 86.2 (no result: MRP reversal)
CC(=O)Nc1nonc1NC(=O)c1ccc(C(C)(C)C)cc1	none
CC(C)CCNC(=O)c1ccc2c(c1)ncn2C1CCCCC1	none
CCOc1cc(CNCc2cccs2)cc(Br)c1OCC	CYP2C19 inhib 73 (no result: MRP reversal)
CC(NC(=O)COC(=O)Cc1ccsc1)C1CC2CCC1C2 (stereo unspecified)	CYP2C19 inhib 92 (no result: MRP reversal)
COc1ccccc1/C=C/C=N/NC(=O)CCn1nnc2ccccc21	none (no result: MRP reversal, CYP2C19 inhib, CYP2C9 activ, CYP2C19 act, CYP2C9 inhib)
COCCNC(=O)C(OC(=O)CC1Sc2ccccc2NC1=O)c1ccncc1 (stereo unspecified)	CYP2C19 inhib 82.9, CYP2C9 inhib 87.3
Cc1ccc(S(=O)(=O)N2CCOCC2)cc1N/N=C(\C#N)c1nc2ccccc2[nH]1	none (no result: MRP reversal, CYP2C19 inhib, CYP2C9 activ, CYP2C19 act, CYP2C9 inhib)
Clc1ccccc1OCCCCn1ccnc1	CYP2C19 inhib 100.0, CYP2C9 inhib 96.1
COc1ccc(-c2cc(C(=O)Nc3c(C)nn(Cc4ccccc4Cl)c3C)no2)cc1	none
COCCN1CN=C(Nc2nc3ccccc3s2)NC1	none
COCCCN(C(=S)Nc1cc(C)cc(C)c1)C(C)c1ccncc1 (stereo unspecified)	none (no result: MRP reversal, CYP2C19 inhib, CYP2C9 activ, CYP2C19 act, CYP2C9 inhib)
O=S(=O)(N/N=C1\CC(c2ccccc2)Oc2ccccc21)c1ccccc1 (stereo unspecified)	none
COc1ccc2nc(/N=C(\N)NC(=O)C(C)(C)C)nc(C)c2c1	none (no result: CYP2C19 inhib, CYP2C9 activ, CYP2C19 act, CYP2C9 inhib)
O=C(c1ccccc1Oc1ccccc1)N1CCN(c2ccccc2F)CC1	CYP2C19 inhib 78.8, CYP2C9 inhib 90.1
O=C(c1ccc(Br)o1)N1CCN(c2ccccc2F)CC1	CYP2C19 inhib 92
CCCCOC(=O)Nc1cccc(Cl)c1C	CYP2C19 inhib 56
O=C(O)c1cc(Cl)c2ccccc2c1O	CYP2C9 inhib 79.2
O=c1c2ccccc2ncn1CCOCCOc1cccc(Br)c1	none (no result: MRP reversal, CYP2C19 inhib, CYP2C9 activ, CYP2C19 act, CYP2C9 inhib)
O=C(NCc1ccncc1)C12CC3CC(CC(C3)C1)C2	CYP2C19 inhib 52.3
COc1cc2c(cc1OC)CN(Cc1cccs1)CC2	CYP2C19 inhib 66
CC(C)Oc1ccc(/C(O)=C2/C(=O)C(=O)N(CCN(C)C)C2c2cccs2)cc1 (stereo unspecified)	none (no result: MRP reversal, CYP2C19 inhib, CYP2C9 activ, CYP2C19 act, CYP2C9 inhib)
O=C1c2ccccc2C(Nc2ccc(F)cc2F)N1CCN1CCOCC1 (stereo unspecified)	none
Cc1nn(C)c(Oc2ccccc2)c1CCNS(=O)(=O)c1ccccc1	CYP2C19 inhib 92 (no result: MRP reversal)
Cc1cccc(C)c1NC(=O)c1cc(S(=O)(=O)N2CCOCC2)ccc1F	none (no result: CYP2C19 inhib, CYP2C9 activ, CYP2C19 act, CYP2C9 inhib)
CCc1cccc(C)c1NC(=O)CSc1nc2ccccc2n1CC(=O)N(C)C	CYP2C19 inhib 53.7
CCCCCNC1=CC(=O)CC(c2ccccc2)C1 (stereo unspecified)	none (no result: MRP reversal)
COc1ccc(-n2c(O)c(/C=N/n3cnnc3)c3ccccc3c2=O)cc1	CYP2C9 inhib 75
O=C(NCCc1ccccc1)C1CCN(S(=O)(=O)c2cccc3nsnc23)CC1	CYP2C9 activ 2
COc1cc(Nc2nnc(C)s2)c(Cl)cc1Cl	none
CN(C)C(=O)c1ccccc1Sc1cc(Cl)ccc1Cl	CYP2C19 inhib 75 (no result: MRP reversal)
CCC(=O)n1nc(-c2ccco2)nc1SCc1ccccc1	CYP2C19 inhib 78, CYP2C9 inhib 64
c1cc2ccc3ccc(CN4CCOCC4)c4ccc(c1)c2c34	CYP2C19 inhib 74
CCN1C/C(=C\c2cccc(C)c2)c2nc3ccccc3c(C(=O)O)c2C1	none (no result: MRP reversal)
Cc1ccc(S(=O)(=O)N2CC3CCC2C3)cc1 (stereo unspecified)	CYP2C19 inhib 65
O=c1c2cnn(-c3ccccc3)c2ncn1Cc1ccco1	CYP2C9 inhib 50
O=C(Oc1nsnc1N1CCCCC1)N1CCOCC1	none (no result: CYP2C19 inhib, CYP2C9 activ, CYP2C19 act, CYP2C9 inhib)
COC(=O)COn1c(SCC(=O)OC)nc2ccccc2c1=O	none
Cc1nc(NC(=O)CSc2cc(C)c3ccccc3n2)c(Cl)cc1Cl	none (no result: MRP reversal, CYP2C19 inhib, CYP2C9 activ, CYP2C19 act, CYP2C9 inhib)
CC(C)c1nnc(NC(=O)Cc2ccc(Br)cc2)s1	none (no result: MRP reversal, CYP2C19 inhib, CYP2C9 activ, CYP2C19 act, CYP2C9 inhib)
CCOC(=O)C1CCN(C(=O)c2c(-c3c(Cl)cccc3Cl)noc2C)CC1	CYP2C19 inhib 70, CYP2C9 inhib 79
O=C1NC(=O)C(=C2CCCCCC2)S1	none (no result: MRP reversal, CYP2C19 inhib, CYP2C9 activ, CYP2C19 act, CYP2C9 inhib)
Cc1ccc(C(=O)NCC(=O)OC(C)C(=O)NCCC2=CCCCC2)cc1C (stereo unspecified)	none (no result: MRP reversal, CYP2C19 inhib, CYP2C9 activ, CYP2C19 act, CYP2C9 inhib)
Brc1cccc(CN2CCCCCCC2)c1	CYP2C19 inhib 77
CC(NC(=O)C(C)N1C(=O)C2C3CC(C(Br)C3Br)C2C1=O)c1ccccc1 (stereo unspecified)	none (no result: MRP reversal, CYP2C19 inhib, CYP2C9 activ, CYP2C19 act, CYP2C9 inhib)
COc1ccc(NC(=O)C(C)NS(=O)(=O)c2ccccc2)cc1Cl (stereo unspecified)	CYP2C19 inhib 87
CCOC(=O)c1c(C)[nH]c(C)c1C(=O)CN1C(=O)NC2(CCC(C)CC2)C1=O (stereo unspecified)	none
COc1ccc(-n2nc3c(c2NC(=O)C2CC2)CS(=O)C3)cc1 (stereo unspecified)	none
c1ccc(Cc2nn[nH]n2)cc1	none
COc1cc(-c2nc3ccccn3c2NCC2CCCO2)ccc1O (stereo unspecified)	none
CC(C)(CN1CCCCC1)NS(=O)(=O)c1ccc(Cl)cc1	CYP2C19 inhib 55
CCN(CC)S(=O)(=O)c1cccc(NC(=O)c2cc3ccccc3o2)c1	none
COc1ccccc1C(=O)O/N=C(/C)c1ccc(N2C(=O)C3CCCCC3C2=O)cc1 (stereo unspecified)	CYP2C19 inhib 53.8, CYP2C9 activ 3.3 (no result: MRP reversal)
O=C(CSc1ccc2nnc(-c3ccccn3)n2n1)NCC1CCCO1 (stereo unspecified)	none
O=C1CCC2(C(=O)O)Sc3ccccc3N12 (stereo unspecified)	none (no result: MRP reversal)
O=C(CCC1CCCCC1)Nc1c2c(nn1-c1ccc(F)cc1)CS(=O)C2 (stereo unspecified)	CYP2C19 inhib 98
O=C(Nc1ccc(Cl)c([N+](=O)[O-])c1)c1cnccn1	none (no result: MRP reversal, CYP2C19 inhib, CYP2C9 activ, CYP2C19 act, CYP2C9 inhib)
CCOc1ccc(Nc2nc(Cc3nnc(SCC(=O)c4ccc(C)c(C)c4)o3)cs2)cc1	none
